Source: PubChem BioAssay AID1259417 (TB Discovery Research, Infectious Disease Research Institute, 2018)
The campaign covered roughly 1,100 compounds. About 760 (69%) were called active. No rule for the calls is given here. So high a share suggests a set chosen from earlier hits. The list shows a part of the results.

Test: M. tuberculosis growth inhibition, HTS (AID 1259417);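 also: bacteria grown with compound for 5 days at 37 °C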
Details: stronger effect = higher value, concentration not given here
[1] = M. tuberculosis DsRed fluorescence growth inhibition
[2] = M. tuberculosis growth inhibition

SMILES | inhibition [1] | inhibition [2] [%]
Cc1cc(-c2csc(Nc3ccc(S(N)(=O)=O)cc3)n2)ccc1F | 12% (inactive) | 9.99
O=C(CC12CC3CC(CC(C3)C1)C2)Nc1ccc(N2CCOCC2)c(Cl)c1 | 33.8% (active) | -14.8
C=CCc1cc(C)ccc1OCCCCn1ccnc1 | 99.4% (active) | 100
C=CCOC(=O)COc1ccc2cc(-c3ccccc3)c(=O)oc2c1 | 93.1% (active) | 97
CC(C)(C)c1ccc(C(=O)Nc2nnc(-c3ccco3)o2)cc1 | 88.2% (active) | 89.7
CCOC(=O)c1c(NC(=S)NC2CCN(Cc3ccccc3)CC2)sc(C)c1-c1ccccc1 | 21.1% (inactive) | -12.2
O=C(C=Cc1ccccc1)Nc1nnc(-c2ccc3c(c2)CCCC3)o1 | 8.27% (inactive) | 19.3
CN(Cc1nc2ccccc2c(=O)[nH]1)Cc1nc2ccsc2c(=O)[nH]1 | 97.2% (active) | 96.7
CCn1ccnc1CN(C)Cc1cn(-c2cc(C)ccc2C)nc1-c1ccccc1 | 16.9% (inactive) | 8.97
Cc1cc(NC(=O)CSc2nnc(Cc3ccccc3)o2)no1 | -2.93% (inactive) | 6.89
O=C(Nc1nnc(-c2ccc3c(c2)CCCC3)o1)c1ccc(Cl)cc1Cl | -1.63% (inactive) | -9.7
CC1CCN(C(=O)COC(=O)c2cc3ccccc3cc2O)CC1 | 75.2% (active) | 96
CC(C)(C)C(=O)Nc1nnc(-c2cc(Cl)ccc2Cl)o1 | 80.9% (active) | 86.9
Cc1ccc(-c2nc3c(cnn3-c3ccccc3)c(=O)o2)cc1 | 4.19% (inactive) | -0.344
CCN(CC)S(=O)(=O)c1ccc(Cl)c(C(=O)Oc2cccc3cccnc23)c1 | 100% (active) | 99.3
O=c1[nH]c(C=Cc2cccc3ccccc23)nc(O)c1[N+](=O)[O-] | 3.53% (inactive) | 9.27
Cc1ccc(C)c(-c2nnc(NC(=O)C(C)(C)C)o2)c1 | 84.1% (active) | 83.8
Cc1ccn2c(-c3csc(Nc4ccccn4)n3)c(C)nc2c1 | 98.9% (active) | 100
N#Cc1ccc(-c2ccc(OCC(=O)Nc3cccnc3)cc2)cc1 | 43% (active) | 88.1
COc1ccc(OC(C)C(=O)Nc2ccc(Cl)cc2C)cc1 (centres undefined) | 1.5% (inactive) | -1.86
COc1ccccc1OC(=O)c1sc2ccccc2c1Cl | 17.3% (active) | 53
CS(=O)(=O)Cc1nc2ccccc2oc1=O | 99.8% (active) | 99.5

SMILES | inhibition [1] | inhibition [2] [%]
CCN1CCN(c2ccc(NC(=O)CC34CC5CC(CC(C5)C3)C4)cc2Cl)CC1 | 32.7% (active) | 46.9
CC1CC(C)CN(C(=O)COC(=O)c2cc3ccccc3cc2O)C1 (centres undefined) | 36.3% (active) | 90.7
CCOc1cccc(N2C(=O)CC(SC(N)=NN=C(C)c3ccc(Cl)s3)C2=O)c1 (centres undefined) | 6.46% (inactive) | -10.4
CCc1cccc2sc(N(CCCn3ccnc3)C(=O)C=Cc3cccs3)nc12 | 97.8% (active) | 99.1
O=C(COc1ccc(C(=O)NCc2ccccc2)cc1)OC1CCCCC1 | 37.7% (active) | 52.9
CCOC(=O)c1c(-c2ccccc2)csc1NC(=O)c1cc2ccccc2oc1=O | 7.43% (active) | 32.3
O=C(NNc1nc2c(F)cc(F)cc2s1)c1coc2ccccc2c1=O | -0.752% (inactive) | -17.4
O=C(NC1CCCCC1)N1CCN(Cc2ccc3c(c2)OCO3)CC1 | 99.4% (active) | 100
COC(=O)COc1ccc2cc(-c3ccc(OC)c(OC)c3)c(=O)oc2c1 | 26.7% (active) | 45
CCN(CC)c1ccc(NC(=S)NCc2ccc(Cl)cc2)cc1 | 72.5% (active) | 88.7
O=C(Nc1nnc(-c2ccc(Br)cc2)o1)c1ccccc1F | 80.9% (active) | 94.2
Cc1cc(OCCn2ccnc2)ccc1Cl | 89.5% (active) | 90.8
CCn1cc(C(=O)O)c(=O)c2cc(F)c(N3CCN(C)CC3)cc21 | 94.8% (active) | 94.2
N#Cc1ccc(C(=O)Nc2nnc(-c3ccc4c(c3)CCCC4)o2)cc1 | 83.6% (active) | 91.1
Cc1ccc(-c2csc(NC(=O)C[n+]3cc(-c4ccc(C)cc4)n4c3CCC4)n2)cc1 | 13.7% (inactive) | 7.92
Cc1cc(C2N=C(N)Nc3nc4ccccc4n32)c(C)n1-c1ccccc1Cl (centres undefined) | -7.08% (inactive) | -25.2
CCCCNC(=O)c1cc2n(n1)C(C(F)(F)F)CC(c1ccccc1)N2 (centres undefined) | 95.4% (active) | 91.8
CC(C)Cn1c(N2CCN(Cc3ccc(Cl)c(Cl)c3)CC2)nc2c1c(=O)[nH]c(=O)n2C | 7.43% (active) | 34.1
CCc1ccc(OCC(=O)Nc2ccc(N3CCN(C(=O)c4cccs4)CC3)c(Cl)c2)cc1 | 0.597% (inactive) | -20.3
COc1ccc(C2(C(=O)Nc3ccc(Br)cc3)CCCC2)cc1 | 63.2% (active) | 81.4
COc1ccccc1-c1nnc(NC(=O)c2sc3ccccc3c2Cl)o1 | -1.61% (inactive) | -16
c1ccc(CCNc2nc3ccccc3[nH]2)cc1 | 21.4% (active) | 32.9

SMILES | inhibition [1] | inhibition [2] [%]
O=C1C=C(c2ccccc2)C(=O)c2ccccc21 | 12% (active) | 58.3
O=C(/C=C/c1ccco1)Nc1nc(-c2ccccn2)cs1 | 88.5% (active) | 89
CC(C)(C)c1ccc(C(=O)Nc2nccs2)cc1Br | 17.6% (inactive) | -5.32
COc1cc(OC)cc(C(=O)NC(=S)N2CCCCCC2)c1 | 3.24% (inactive) | -3.75
CCOc1ccc(Nc2nc(-c3ccccn3)cs2)cc1 | 89.5% (active) | 92
CCOC(=O)C(C)Sc1nnc(NC(=O)c2ccc(C)c([N+](=O)[O-])c2)s1 (centres undefined) | -5.3% (inactive) | 0.339
CCC(C)Oc1ccc(C(=O)NC(=S)Nc2ccc3c(c2)COC3=O)cc1 (centres undefined) | 30.7% (active) | 25.2
O=C(Oc1cccc2cccnc12)C(Cc1ccccc1)N1C(=O)C2C3CCC(C3)C2C1=O (centres undefined) | 99.8% (active) | 101
O=C(OCC#CCSc1nc2ccccc2o1)c1ccco1 | 59.9% (active) | 68.2
COc1c(N2C[C@@H]3CCCN[C@@H]3C2)c(F)cc2c(=O)c(C(=O)O)cn(C3CC3)c12 | 101% (active) | 100
O=C(OCc1ccc(F)cc1)c1ccc2ccccc2n1 | 3.6% (inactive) | 5.51
COc1ccc(SN=C2C(C)=CC(=O)C=C2C)cc1 | 5.38% (inactive) | 20
COc1cc(C(=O)Nc2sc3c(c2C(N)=O)CCCC3)c(Br)c(OC)c1OC | 27.3% (inactive) | 4.82
CC1CCc2c(sc3ncn(C(C)C(=O)OCc4ccccc4)c(=O)c23)C1 (centres undefined) | 6.46% (inactive) | 8.18
COC(=O)COc1ccc(NC(=O)c2ccc(-c3ccccc3)cc2)cc1 | 99.4% (active) | 100
CCOc1ccc(OCC(=O)Nc2cc(C)cc(C)c2)cc1 | 2.08% (active) | 38.4
C/C=C/c1ccc(OCC(=O)OCc2csc(Nc3ccc(C)cc3)n2)c(OC)c1 | 0.924% (active) | 37.2
CC1CC(C)CN(C(=O)c2ccc(CNc3c(N4CCCC4)c(=O)c3=O)cc2)C1 (centres undefined) | 97.5% (active) | 90
CCOc1cc2c3c(c1)C1(C(=O)N3C(C)(C)C=C2C)C(C#N)=C(N)Oc2cc(O)ccc21 (centres undefined) | 10.6% (inactive) | -4.41
COC(=O)COc1ccc2c(-c3ccc(OC)cc3)cc(=O)oc2c1 | 97.7% (active) | 98.3
C=CCn1c(O)c(C2=c3ccccc3=NC2=O)sc1=N | -9.61% (inactive) | 14.7
CCOC(=O)c1c(C)n(C)c2ccc(OC(C)C(=O)OC)cc12 (centres undefined) | 3.6% (inactive) | 19.3

SMILES | inhibition [1] | inhibition [2] [%]
COc1cccc(NC(=O)c2c(NC(=O)c3cccnc3)sc3c2CCC3)c1 | 92.4% (active) | 95.5
Cc1ccc(C(=O)Nc2nc(-c3ccccc3)c(-c3ccccc3)o2)cc1 | 80.4% (active) | 65.6
COC(=O)COc1ccc(-c2ccccc2)cc1 | 48.7% (active) | 85.1
COc1cccc(-n2nnnc2S(=O)(=O)Cc2ccccc2)c1 | 100% (active) | 101
O=C(Nc1ccc(S(=O)(=O)N2CCC(c3nc4ccccc4[nH]3)CC2)cc1)c1cccc(Cl)c1 | 0.997% (inactive) | -16
O=C1CC(c2ccc(Cl)cc2)CC2=C1C(c1ccc(C(F)(F)F)cc1)Nc1ccccc1N2 (centres undefined) | -1.45% (inactive) | -10.1
NC(CC(=O)c1ccc(Cl)cc1Cl)C(Cl)(Cl)Cl (centres undefined) | 99.7% (active) | 99.4
O=C(Nc1nnc(-c2ccc(Cl)cc2)o1)c1ccccc1F | 82% (active) | 89.7
COc1ccc(NC(=O)CC23CC4CC(CC(C4)C2)C3)cc1Cl | 97.4% (active) | 86.9
O=C(CCSc1ccccc1)Nc1nnc(-c2ccc3c(c2)CCCC3)o1 | 20.9% (inactive) | 26.4
Cc1cc(C(C)(C)C)ccc1OCCOCCn1ccnc1 | 99.2% (active) | 100
O=C(Nc1cccc(Br)c1)c1ccc(-c2ccc(Cl)cc2)o1 | 8.23% (inactive) | 21
COc1ccccc1C(=O)Nc1sc2c(c1C(=O)NCc1ccco1)CCC2 | 3.89% (inactive) | -6.54
CCOc1ccc2ccccc2c1C(=O)Nc1sc(C)c(C)c1C(N)=O | 9.82% (inactive) | 9.7
O=S1(=O)C=C(Sc2nc3ccccc3s2)c2ccccc21 | 100% (active) | 99.8
Cc1cccc(C(=O)Nc2sc3c(c2C(=O)N2CCCC2)CCC3)c1 | -0.854% (inactive) | -7.24
CCCc1cc(-c2nc(-c3ccc(Br)cc3)cs2)ccn1 | 98.5% (active) | 100
Cc1ccc2sc(NNC(=O)c3cc4ccccc4oc3=O)nc2c1C | 3.35% (active) | 33.4
COC(=O)COc1cccc(NC(=O)COc2ccccc2)c1 | 50% (active) | 64.5
CCOC(=O)CN(C#N)c1nc(N(C)C)nc(N(C)C)n1 | 98.5% (active) | 98.9
Cc1ccc(Nc2nnc(SCC(=O)Nc3cccnc3Cl)s2)cc1C | 3.89% (inactive) | -3.4
